SARS 3CLpro inh: SARS-CoV 3CLpro protease inhibition. P0C6X7. recombinant SARS-CoV 3CLpro, quenched FRET peptide cleavage. inhibition, % at 6 µM. 290,000 tested, 0.14% active; in the data active = inhibition above about 12%
SSB-PriA inh: K. pneumoniae PriA-SSBct interaction inhibition; AID 1272365; AlphaScreen SSBct-PriA binding, biotinylated peptide; 430,000 tested, 0.6% active; inhibition, % at 33 µM; in the data active = inhibition mostly above about 37%, no sharp cut-off; inactive = mostly below about 20%
BJeLR viability: BJeLR cell viability loss; inhibition, % (no concentration beside the values); BJeLR (HRASV12) viability, CellTiter-Glo ATP luminescence, 48 h; AID 1554; 300,000 tested, 0.17% active; in the data active = inhibition above about 50%
Numbers stand for hits; - = inactive; . = not tested or not shown; ! = not confirmed by another sample. The list is not random: actives were taken first. Their share in the collection is about 0.78%.

SMILES	SARS 3CLpro inh	SSB-PriA inh	BJeLR viability
Cc1cc(-c2nnc(NC(=O)C3CCN(S(C)(=O)=O)CC3)o2)n(C)n1	.	-	.
COc1ccc(CC(=O)Nc2nnc(-c3cc(C)nn3C)o2)cc1	.	-	.
CCOc1ccc(S(=O)(=O)NCCc2ccc(N3CCCC3)cc2)cc1F	.	-	.
OCCn1cccn1	.	-	.
Cc1ccc(-n2nnc(C(N)=O)c2N)cc1Cl	.	-	.
Cc1cc(C(=O)CCl)c(C)n1CCc1ccc(Cl)cc1	-	41	-
CC1=CC(=O)C=C/C1=C(\c1ccc(O)cc1C)c1ccccc1S(=O)(=O)O	.	-	.
O=S(=O)(c1ccc(Cl)cc1)c1nc(-c2cccs2)oc1N1CCOCC1	.	44.0	.
CC(C)CN(C1CCS(=O)(=O)C1)S(=O)(=O)c1ccc2ccccc2c1 (stereo unspecified)	.	-	-
N=c1sccn1Cc1ccc(Cl)cc1Cl	-	-	-
O=C(NC(=S)NNC(=O)c1ccccc1I)c1cccnc1	.	-	.
COc1ccccc1OCC(=O)Nc1ccc(-c2nnc(C)o2)cc1	.	-	.
CCN(Cc1ccccc1)S(=O)(=O)c1ccc(C(=O)N(CCCN(C)C)c2nc3c(C)c(C)ccc3s2)cc1	.	39!	-
CC(C)Nc1nc(-c2ccccc2)nnc1-c1ccccc1	-	-	-
O=C(Nc1ccc(-c2ccc3nnc(-c4ccccn4)n3n2)cc1)c1ccccc1Cl	.	82	.
CN1C(=O)c2cccc(NC(=O)C3CCN(S(=O)(=O)c4cccs4)CC3)c2C1=O	.	-	.
Cc1nc(-c2ccc(N3CCN(C(=O)Cn4cccn4)CC3)nc2)no1	.	-	.
O=C(c1ccc2c3n(nc2c1)-c1ccccc1CO3)N1CCCCC1	.	-	60
COc1ccc(-c2nc(-c3ccc(NC(=O)c4ccncc4)cc3)no2)cc1OC	-	-	-
Cc1ccc(C2CC(CCc3c[nH]c4ccccc34)=NN2c2ccccc2)cc1 (stereo unspecified)	.	-	.
Cc1nn(C)c(C)c1S(=O)(=O)NCC1CCN(Cc2ccsc2)CC1	.	-	.
Nc1c2ccccc2nc2ccccc12	-	-	88.6!
CN(c1ccsc1C(=O)NCc1ccco1)S(=O)(=O)c1ccccc1	.	-	.
O=C(NC(=S)N1CCCc2ccccc21)c1ccccc1	-	42.0!	-
Clc1ccccc1CN1CCC(Cc2ccccc2)CC1	-	-	-
SMILES	SARS 3CLpro inh	SSB-PriA inh	BJeLR viability
O=S(=O)(c1cccnc1)N1CCS[C@H](c2ccccc2Cl)CC1	.	-	.
Cc1cc(C)cc(NC(=O)/C=C/c2ccc([N+](=O)[O-])s2)c1	-	-	-
COc1ccccc1CC(=O)Nc1cc(OCc2ccc3c(c2)OCO3)ncn1	.	-	.
O=[N+]([O-])c1ccc(Nc2nc(NCCO)nc(N3CCCC3)n2)cc1	-	-	-
COCCn1c(SCc2cccnc2)nnc1-c1cn(C)nc1OC	.	-	.
CCCCc1ccc(NC(=O)CC(NCC2CCCO2)C(=O)O)cc1 (stereo unspecified)	.	-	.
O=C(NCC1CCN(c2nc3ccccc3s2)CC1)c1ccc2nsnc2c1	.	-	.
Cc1onc(-c2ccccc2Cl)c1C(=O)Nc1nnc(-c2cccs2)o1	.	38	.
C=CCn1c(NS(=O)(=O)c2ccccc2)c(S(=O)(=O)c2ccc(C)cc2)c2nc3ccccc3nc21	-	-	-
CCCN1CCCc2cc(CCNC(=O)C(=O)Nc3ccc(OCC)cc3)ccc21	.	-	.
S=C(Nc1ccc2nccnc2c1)N1CCCCCC1	.	-	.
COc1ccc(CCNS(=O)(=O)c2ccc3c(c2)CCCC3)cc1OC	.	-	.
CN=c1scc(-c2ccc(OC)cc2)n1N=C(C)c1cccnc1	.	43.5	.
CCCN1CCCc2cc(CCNC(=O)C(=O)NCc3cccs3)ccc21	.	-	.
COc1cc(OC)c(C2=NOC(C(=O)NCc3cccs3)C2)cc1Cl (stereo unspecified)	-	-	63
Cn1nc(-c2ccccc2NC(=O)NCc2cccs2)ccc1=O	.	-	.
Fc1c(Cl)ccc2cccnc12	.	-	.
Oc1ccccc1-c1cc(C(F)(F)C(F)F)nc(-c2ccccc2)n1	-	-	-
O=c1[nH]nc(-c2ccccc2)c2ccccc12	-	-	-
N#CC1=C(N)Oc2n[nH]c(-c3ccccn3)c2C1c1c(F)cccc1Cl (stereo unspecified)	-	42	-
CCOc1ccc(-c2csc(NC(=O)Cc3ccc(S(C)(=O)=O)cc3)n2)cc1	.	-	.
CCCC12CN3CC(CCC)(CN(C1)C3c1ccccn1)C2=O (stereo unspecified)	-	58.0	-
CCN1CCN(S(=O)(=O)CCNC(=O)c2cc3ccccc3o2)CC1	.	-	.
CCc1ccc(NC(=O)[C@H](Cc2c[nH]c3ccccc23)NC(=O)[C@@H]2Cc3ccccc3CN2)cc1	-	-	59
CSc1ccc(NC(=O)CCCc2ccccc2)nn1	.	-	.
SMILES	SARS 3CLpro inh	SSB-PriA inh	BJeLR viability
O=C(CSc1cccc2cccnc12)Nc1ccc(SC(F)F)cc1	.	85.3	.
Cc1ccc(-n2[nH]c(C)c(C=Nc3ccc4[nH]c(=O)[nH]c4c3)c2=O)cc1	-	-	-
NNc1nc(Nc2ccc([N+](=O)[O-])cc2)nc(N2CCCCCC2)n1	-	54	-
Cc1noc(-c2sccc2NC(=O)c2ccc(S(=O)(=O)N(C)C)cc2)n1	.	-	.
CCN(CC)c1ccc(C(=O)NC(=S)Nc2nc(-c3ccc([N+](=O)[O-])cc3)cs2)cc1	.	-	.
CC(C)c1onc(C(=O)N2CCN(C(c3ccccc3)c3ccccc3)CC2)c1[N+](=O)[O-]	-	-	91.0
CCOC(=O)CC(C)(C)C(C)=NNc1ccc([N+](=O)[O-])cc1[N+](=O)[O-]	.	44.0	.
O=C(NCC#CCN1CCOCC1)NC1CCCCC1	.	-	.
Cc1cc(C)cc(C(=O)N2CCC3(CC2)NCCc2[nH]cnc23)c1	-	93.7	-
Cc1nc(NCCCn2ccnc2)c2ccccc2n1	-	-	-
Cn1cc(S(=O)(=O)NCC(O)(c2ccccc2)C(F)(F)F)cn1 (stereo unspecified)	.	-	.
Cc1cc(Br)cc2cccnc12	.	-	.
COc1ccc(S(=O)(=O)NCc2ccco2)cc1C(=O)O	.	38.0!	.
Cc1cccc(NC(=O)[C@H](Cc2c[nH]c3ccccc23)NC(=O)[C@@H]2Cc3ccccc3CN2)c1	-	-	-
Cc1ccccc1-n1c(SCC(=O)Nc2ccc3c(c2)OCO3)nnc1-c1ccccn1	-	42.1	-
COc1ccc(-c2cc3ccccc3n2CC(O)Cn2nc(C)cc2C)cc1 (stereo unspecified)	-	47	-
CCOc1ccc(N2C(=O)/C(=C/c3ccc(C)o3)C(=O)NC2=S)cc1	-	-	-
O=C(c1ccc2c3n(nc2c1)-c1ccc(Cl)cc1CO3)N1CCOCC1	.	-	-
CNC(=O)c1cccc(-c2noc(C3CN(C(=O)c4ccc5ccccc5n4)C3)n2)c1	.	-	.
O=C(c1cc2ccccc2s1)N1CCC(Oc2cccnn2)C1 (stereo unspecified)	.	-	.
CC[n+]1c(/C=C/c2ccccc2OC)sc2ccccc21	.	-	.
COc1ccc(C2C(C(=O)c3ccc(C)o3)=C(O)C(=O)N2Cc2cccnc2)cc1 (stereo unspecified)	-	-	-
O=C(/C=C/c1cccnc1)c1ccc([N+](=O)[O-])cc1	-	-	-
COC(=O)c1ccc(C(=O)Nc2c3c(nn2-c2ccccc2)CCC3)cc1	.	-	.
CC(C)N1CCc2c(sc(NC(=O)c3ccc(C(=O)c4ccccc4)cc3)c2C(N)=O)C1	-	81	-
C/C(=N/O)c1ccc2c3ccccc3n(C)c2c1	.	-	.
COc1cccc(NC(=O)NCCOc2ccc(F)cc2)c1OC	.	-	.
COc1cc2c(C(=O)O)c(C)n(-c3ccccc3)c2c2ccccc12	-	-	-
CCc1nnc(NS(=O)(=O)c2ccc(NC(=O)/C=C/C(=O)O)cc2)s1	-	-	-
COc1ccc(NC(=O)c2ccccc2NS(=O)(=O)c2ccc(C)cc2)c([N+](=O)[O-])c1	-	53	-
